Results published in ChEMBL document CHEMBL1201862, “PubChem BioAssay data set” (2004).
About 11,000 (3.5%) of roughly 310,000 compounds were called active. Roughly 8% stayed inconclusive and do not appear here. The rule behind the calls is not given here. The sample as a whole holds a higher share of actives than the screen did.

Molecular target: Nuclear receptor ROR-gamma (Mus musculus) (UniProt P51450)
Experiment: VP16 counterscreen qHTS for inhibitors of ROR gamma transcriptional activity.
Assay type: functional

Nuclear receptor ROR-gamma (Mus musculus), sequence (P51450 whole entry): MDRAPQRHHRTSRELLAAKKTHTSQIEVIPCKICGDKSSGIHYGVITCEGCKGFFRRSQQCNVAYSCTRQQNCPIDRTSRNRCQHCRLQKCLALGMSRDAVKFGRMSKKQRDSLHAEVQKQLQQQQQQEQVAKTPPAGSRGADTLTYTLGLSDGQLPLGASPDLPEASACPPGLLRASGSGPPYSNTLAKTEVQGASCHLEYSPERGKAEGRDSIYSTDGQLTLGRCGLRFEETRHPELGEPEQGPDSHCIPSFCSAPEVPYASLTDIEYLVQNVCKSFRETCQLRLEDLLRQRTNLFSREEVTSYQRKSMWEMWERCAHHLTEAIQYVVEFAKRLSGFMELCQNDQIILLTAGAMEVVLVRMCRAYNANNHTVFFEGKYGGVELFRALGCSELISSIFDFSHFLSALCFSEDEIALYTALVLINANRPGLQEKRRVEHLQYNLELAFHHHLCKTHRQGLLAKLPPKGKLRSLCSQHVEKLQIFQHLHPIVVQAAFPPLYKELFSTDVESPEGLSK

Potency, active:
O=C(NC1CCCCCCC1)C1CCN(c2nc3ccccc3o2)CC1 631 µM
O=C(N/N=C(\c1ccccc1)c1cccnc1)c1cccc(F)c1 891 µM
Cc1ccc(-n2c(C)cc(C(=O)COC(=O)c3cccnc3O)c2C)cc1 224 µM
O=C(Oc1c(Cl)cc(Cl)c2cccnc12)c1cccc([N+](=O)[O-])c1 200 µM
COc1cccc2sc(Nc3nc(-c4ccccn4)cs3)nc12 355 µM
